System: MARIMO
Assay: cell viability relative to vehicle control; higher = less cytotoxic
Conditions: 10 µM; SRSF2 genotype: SRSF2 P95H/wt
Outline: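 CRISPR-edited SRSF2 P95 mutant and isogenic wild-type clones of four leukaemia lines were screened against Selleck bioactive, kinase and epigenetic probe libraries, with identity-inconsistent compounds removed. Compounds were acoustically dispensed into 384-well plates at a single 10 µM dose, with 2000 cells in 50 µL medium per well. After 48 h, supernatant was removed and CellTiter-Glo luminescence was read. Viability was expressed as percent of the on-plate DMSO vehicle control, analysed in Genedata Screener.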

Compound	cell viability [%]
Cc1ccc(Nc2c(F)cccc2Cl)c(CC(=O)O)c1 [Lumiracoxib (COX-189)]	98.9
CC(C)=CCC[C@](C)(O[C@@H]1O[C@H](CO)[C@@H](O)[C@H](O)[C@H]1O)[C@H]1CC[C@]2(C)[C@@H]1[C@H](O)C[C@@H]1[C@@]3(C)CC[C@H](O)C(C)(C)[C@@H]3CC[C@]12C [Ginsenoside CK]	92.6
CCCCCCCCCC(C)=O [Methylnonylketone]	96.2
COc1cc(O)c(C(=O)/C=C/c2ccccc2)c(OC)c1 [Flavokawain B]	34.5
c1ccc(CNc2nc(NCc3ccccc3)c3ccccc3n2)cc1	0.92
Nc1nonc1C(=Nc1ccc(F)c(Cl)c1)NO	92
NC(=O)c1ccc[n+]([O-])c1 [Nicotinamide N-oxide]	107
CCCCNC(=O)NS(=O)(=O)c1ccc(C)cc1 [Tolbutamide]	105
O=C(CCN1CCN(C(=O)OCc2cc(Cl)cc(Cl)c2)CC1)c1ccc2[nH]c(=O)oc2c1	87.2
CC1=NN(c2ccccc2)C(=O)C1 [Edaravone (MCI-186)]	111
CNC(=C[N+](=O)[O-])NCCSCc1csc(CN(C)C)n1 [Nizatidine]	101
CC1=C(/C=C/C(C)=C/C=C/C(C)=C/C=C/C=C(C)/C=C/C=C(C)/C=C/C2=C(C)C(=O)[C@@H](O)CC2(C)C)C(C)(C)C[C@H](O)C1=O [Astaxanthin]	98.3
O=C(O)c1cc(O)c2c(c1)[C@@H]([C@H]1c3cc(C(=O)O)cc(O)c3C(=O)c3c(O[C@@H]4O[C@H](CO)[C@@H](O)[C@H](O)[C@H]4O)cccc31)c1cccc(O[C@@H]3O[C@H](CO)[C@@H](O)[C@H](O)[C@H]3O)c1C2=O [Sennoside B]	79.3
